Binding signal data for five sequences are collected here from paper PMC7862700, “An all-to-all approach to the identification of sequence-specific readers for epigenetic DNA modifications on cytosine”.

What all share (experiment): DAPPL (digital affinity profiling via proximity ligation, sequencing); 10 mM Tris-HCl pH 7.5, 50 mM NaCl, 1 mM DTT, 4% glycerol, room temperature, 30 min; GST-TFs on glutathione beads, 16-mer random dsDNA library, 0.1% formaldehyde crosslink after washing; high values mean tight binding
What all share (conditions): protein: recombinant; tags: N-terminal GST; dsDNA, one strand shown

In one assay the target is T1, ELK1 (Homo sapiens, UniProt P19419 1-428).
T1 sequence: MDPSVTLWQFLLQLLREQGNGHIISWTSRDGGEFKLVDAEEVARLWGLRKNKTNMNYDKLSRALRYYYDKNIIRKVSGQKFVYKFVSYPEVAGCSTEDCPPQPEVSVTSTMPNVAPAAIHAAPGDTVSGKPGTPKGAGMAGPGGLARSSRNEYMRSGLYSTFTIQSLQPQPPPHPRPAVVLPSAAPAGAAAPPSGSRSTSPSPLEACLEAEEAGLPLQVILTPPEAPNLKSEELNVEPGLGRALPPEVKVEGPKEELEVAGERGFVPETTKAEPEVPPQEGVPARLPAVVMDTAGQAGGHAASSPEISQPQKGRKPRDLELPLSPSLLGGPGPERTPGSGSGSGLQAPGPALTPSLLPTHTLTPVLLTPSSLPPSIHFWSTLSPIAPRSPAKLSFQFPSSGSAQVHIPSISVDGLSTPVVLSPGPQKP
The procedure, abridged: (§1)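 Binding signal is given per hexamer as its read frequency for a factor divided by its frequency in the tag-only sample. GST-fused human transcription factors were expressed in yeast, captured on glutathione beads, barcoded with DNA and pooled with that sample, then incubated with 200 nmole of a 16-mer random double-stranded DNA library in Tris/NaCl/DTT/glycerol buffer for 30 min at room temperature. The pools were then washed, crosslinked, proximity-ligated, amplified by PCR and sequenced on an Illumina NextSeq500.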

The target of another assay is T2, ERG (Homo sapiens, UniProt P11308 1-479).
T2 sequence: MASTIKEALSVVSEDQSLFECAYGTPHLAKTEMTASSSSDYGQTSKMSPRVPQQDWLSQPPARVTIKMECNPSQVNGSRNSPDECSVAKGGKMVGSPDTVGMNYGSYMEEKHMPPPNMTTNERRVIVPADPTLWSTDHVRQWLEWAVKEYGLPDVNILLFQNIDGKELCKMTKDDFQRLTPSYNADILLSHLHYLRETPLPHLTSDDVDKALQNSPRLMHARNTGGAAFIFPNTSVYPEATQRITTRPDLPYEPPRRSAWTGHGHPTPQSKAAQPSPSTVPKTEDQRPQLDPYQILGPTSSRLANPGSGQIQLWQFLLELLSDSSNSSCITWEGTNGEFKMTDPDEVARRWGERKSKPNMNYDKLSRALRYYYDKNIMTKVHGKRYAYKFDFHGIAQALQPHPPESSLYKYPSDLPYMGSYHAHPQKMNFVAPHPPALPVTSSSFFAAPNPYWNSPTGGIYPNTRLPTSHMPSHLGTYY
In a few lines:
as §1

In the next assay the target is T3, ELK3 (Homo sapiens, UniProt P41970 1-407).
T3 sequence: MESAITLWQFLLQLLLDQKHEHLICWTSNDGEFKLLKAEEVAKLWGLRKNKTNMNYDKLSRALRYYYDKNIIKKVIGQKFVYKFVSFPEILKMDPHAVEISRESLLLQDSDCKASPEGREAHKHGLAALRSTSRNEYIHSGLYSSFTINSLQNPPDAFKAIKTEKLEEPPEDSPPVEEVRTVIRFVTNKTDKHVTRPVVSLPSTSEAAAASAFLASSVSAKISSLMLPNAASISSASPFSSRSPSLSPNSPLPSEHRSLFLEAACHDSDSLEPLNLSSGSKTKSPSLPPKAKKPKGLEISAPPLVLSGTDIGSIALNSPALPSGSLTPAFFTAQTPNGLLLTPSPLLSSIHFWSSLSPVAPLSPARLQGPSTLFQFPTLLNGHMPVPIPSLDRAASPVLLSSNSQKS
The procedure, abridged:
as §1

In another assay the target is T4, ELK4 (Homo sapiens, UniProt P28324-2 1-405).
T4 sequence: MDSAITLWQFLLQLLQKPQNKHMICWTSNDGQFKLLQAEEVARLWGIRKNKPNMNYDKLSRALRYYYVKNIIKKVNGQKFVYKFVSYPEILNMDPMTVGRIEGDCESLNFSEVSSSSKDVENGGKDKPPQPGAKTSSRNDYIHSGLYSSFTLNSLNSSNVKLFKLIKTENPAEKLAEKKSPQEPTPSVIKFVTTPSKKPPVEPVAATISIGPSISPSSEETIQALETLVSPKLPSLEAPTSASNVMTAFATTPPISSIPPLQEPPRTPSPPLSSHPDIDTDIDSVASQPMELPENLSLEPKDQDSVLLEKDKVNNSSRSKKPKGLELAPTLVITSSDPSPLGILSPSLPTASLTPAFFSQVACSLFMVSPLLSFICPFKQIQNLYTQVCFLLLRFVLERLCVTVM
The procedure, abridged: as §1

The target in another assay is T5, ETV2 (Homo sapiens, UniProt O00321 1-342).
T5 sequence: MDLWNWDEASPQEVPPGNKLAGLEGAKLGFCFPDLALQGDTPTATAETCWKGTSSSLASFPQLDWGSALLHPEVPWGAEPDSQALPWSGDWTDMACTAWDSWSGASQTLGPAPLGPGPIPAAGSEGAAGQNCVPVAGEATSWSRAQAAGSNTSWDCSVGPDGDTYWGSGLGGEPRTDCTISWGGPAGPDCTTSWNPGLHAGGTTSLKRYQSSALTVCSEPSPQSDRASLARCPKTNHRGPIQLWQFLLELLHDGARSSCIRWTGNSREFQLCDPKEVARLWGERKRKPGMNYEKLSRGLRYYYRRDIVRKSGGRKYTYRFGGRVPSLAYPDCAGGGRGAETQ
In a few lines: as §1

The target of another assay is T6, ELF3 (Homo sapiens, UniProt P78545 1-371).
T6 sequence: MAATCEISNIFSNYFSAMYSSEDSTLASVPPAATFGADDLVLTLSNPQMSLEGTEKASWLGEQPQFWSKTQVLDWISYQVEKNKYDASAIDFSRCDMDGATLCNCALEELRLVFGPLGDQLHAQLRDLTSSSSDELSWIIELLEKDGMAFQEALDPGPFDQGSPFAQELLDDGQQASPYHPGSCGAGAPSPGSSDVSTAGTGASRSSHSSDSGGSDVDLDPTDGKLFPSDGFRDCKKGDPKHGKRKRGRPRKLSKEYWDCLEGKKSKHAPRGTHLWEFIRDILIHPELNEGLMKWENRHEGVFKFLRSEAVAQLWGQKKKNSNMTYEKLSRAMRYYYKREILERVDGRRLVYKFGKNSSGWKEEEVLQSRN
The procedure, abridged:
as §1

The target in another assay is CRX (Homo sapiens, UniProt O43186 1-299). In a few lines: as §1
Another assay has as its target T7, ERF (Homo sapiens, UniProt P50548 1-548).
T7 sequence: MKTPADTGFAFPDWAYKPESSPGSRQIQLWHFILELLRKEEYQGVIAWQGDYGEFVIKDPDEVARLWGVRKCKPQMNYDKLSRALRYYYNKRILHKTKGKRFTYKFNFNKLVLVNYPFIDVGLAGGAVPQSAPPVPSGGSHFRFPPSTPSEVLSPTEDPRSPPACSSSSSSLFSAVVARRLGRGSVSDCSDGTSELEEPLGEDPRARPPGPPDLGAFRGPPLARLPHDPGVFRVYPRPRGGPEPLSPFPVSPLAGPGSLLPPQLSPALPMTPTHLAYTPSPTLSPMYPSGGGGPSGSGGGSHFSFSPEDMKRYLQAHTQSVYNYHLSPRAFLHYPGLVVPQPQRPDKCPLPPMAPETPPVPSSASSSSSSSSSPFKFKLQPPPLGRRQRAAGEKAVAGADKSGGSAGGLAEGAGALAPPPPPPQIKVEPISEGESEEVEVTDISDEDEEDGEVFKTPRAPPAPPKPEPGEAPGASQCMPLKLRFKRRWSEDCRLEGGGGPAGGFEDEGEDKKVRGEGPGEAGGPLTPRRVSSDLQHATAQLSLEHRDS
The procedure, abridged:
as §1

A further assay has as its target ELF1 (Homo sapiens, UniProt P32519 1-619). In a few lines:
as §1

A further assay has as its target ELF4 (Homo sapiens, UniProt Q99607 1-663). The procedure, abridged: as §1
The next assay has as its target T8, GABPA (Homo sapiens, UniProt Q06546 1-454).
T8 sequence: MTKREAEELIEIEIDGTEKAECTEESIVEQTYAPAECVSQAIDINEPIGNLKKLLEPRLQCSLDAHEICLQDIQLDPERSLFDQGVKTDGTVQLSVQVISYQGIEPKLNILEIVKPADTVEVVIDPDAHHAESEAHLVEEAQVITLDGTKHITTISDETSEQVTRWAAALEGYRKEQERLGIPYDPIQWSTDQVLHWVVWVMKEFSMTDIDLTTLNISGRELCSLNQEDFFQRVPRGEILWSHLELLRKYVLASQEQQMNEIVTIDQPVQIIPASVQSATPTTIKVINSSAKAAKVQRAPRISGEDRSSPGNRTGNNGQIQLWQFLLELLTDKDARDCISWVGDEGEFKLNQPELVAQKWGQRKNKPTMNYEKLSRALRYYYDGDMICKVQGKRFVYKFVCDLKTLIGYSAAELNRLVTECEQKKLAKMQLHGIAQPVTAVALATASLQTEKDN
The procedure, abridged:
as §1

Another assay has as its target T9, EHF (Homo sapiens, UniProt Q9NZC4 1-300).
T9 sequence: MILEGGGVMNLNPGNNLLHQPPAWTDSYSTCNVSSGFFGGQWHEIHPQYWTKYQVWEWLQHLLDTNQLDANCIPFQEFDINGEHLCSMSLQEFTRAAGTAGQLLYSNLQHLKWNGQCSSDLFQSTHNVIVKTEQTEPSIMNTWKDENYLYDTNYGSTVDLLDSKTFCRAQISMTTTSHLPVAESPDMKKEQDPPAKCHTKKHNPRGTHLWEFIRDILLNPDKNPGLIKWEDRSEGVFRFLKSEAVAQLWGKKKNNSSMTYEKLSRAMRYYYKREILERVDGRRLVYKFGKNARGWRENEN
In a few lines: as §1

The target of another assay is T10, ETV7 (Homo sapiens, UniProt Q9Y603 1-341).
T10 sequence: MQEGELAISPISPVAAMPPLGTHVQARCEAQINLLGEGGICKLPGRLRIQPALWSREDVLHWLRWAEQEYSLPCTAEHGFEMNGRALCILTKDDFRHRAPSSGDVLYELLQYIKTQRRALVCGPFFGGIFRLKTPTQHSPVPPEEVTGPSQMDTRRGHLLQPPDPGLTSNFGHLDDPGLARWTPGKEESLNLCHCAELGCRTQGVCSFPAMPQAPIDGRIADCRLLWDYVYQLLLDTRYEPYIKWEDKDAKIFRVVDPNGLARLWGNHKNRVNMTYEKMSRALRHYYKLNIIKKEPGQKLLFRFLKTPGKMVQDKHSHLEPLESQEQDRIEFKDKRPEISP
In a few lines: as §1

ELF4, sequence (Q99607 whole entry): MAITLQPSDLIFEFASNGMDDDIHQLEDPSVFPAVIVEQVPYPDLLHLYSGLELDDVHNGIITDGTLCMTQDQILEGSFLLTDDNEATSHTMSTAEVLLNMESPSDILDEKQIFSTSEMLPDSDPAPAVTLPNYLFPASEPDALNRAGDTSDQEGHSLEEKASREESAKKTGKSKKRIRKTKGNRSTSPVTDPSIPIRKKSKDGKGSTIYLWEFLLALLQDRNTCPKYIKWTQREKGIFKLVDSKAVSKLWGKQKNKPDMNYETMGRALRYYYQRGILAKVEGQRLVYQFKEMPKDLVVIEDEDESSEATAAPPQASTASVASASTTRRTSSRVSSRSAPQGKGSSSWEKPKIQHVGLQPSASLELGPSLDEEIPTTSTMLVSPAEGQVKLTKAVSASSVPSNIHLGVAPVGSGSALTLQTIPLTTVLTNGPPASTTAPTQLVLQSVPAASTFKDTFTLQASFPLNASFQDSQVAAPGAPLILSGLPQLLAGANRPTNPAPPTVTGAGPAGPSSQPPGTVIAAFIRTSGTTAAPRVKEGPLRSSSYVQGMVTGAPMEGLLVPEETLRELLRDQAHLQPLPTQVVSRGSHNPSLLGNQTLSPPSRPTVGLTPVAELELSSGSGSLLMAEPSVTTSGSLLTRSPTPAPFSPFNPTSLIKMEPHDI
ELF1, sequence (P32519 whole entry): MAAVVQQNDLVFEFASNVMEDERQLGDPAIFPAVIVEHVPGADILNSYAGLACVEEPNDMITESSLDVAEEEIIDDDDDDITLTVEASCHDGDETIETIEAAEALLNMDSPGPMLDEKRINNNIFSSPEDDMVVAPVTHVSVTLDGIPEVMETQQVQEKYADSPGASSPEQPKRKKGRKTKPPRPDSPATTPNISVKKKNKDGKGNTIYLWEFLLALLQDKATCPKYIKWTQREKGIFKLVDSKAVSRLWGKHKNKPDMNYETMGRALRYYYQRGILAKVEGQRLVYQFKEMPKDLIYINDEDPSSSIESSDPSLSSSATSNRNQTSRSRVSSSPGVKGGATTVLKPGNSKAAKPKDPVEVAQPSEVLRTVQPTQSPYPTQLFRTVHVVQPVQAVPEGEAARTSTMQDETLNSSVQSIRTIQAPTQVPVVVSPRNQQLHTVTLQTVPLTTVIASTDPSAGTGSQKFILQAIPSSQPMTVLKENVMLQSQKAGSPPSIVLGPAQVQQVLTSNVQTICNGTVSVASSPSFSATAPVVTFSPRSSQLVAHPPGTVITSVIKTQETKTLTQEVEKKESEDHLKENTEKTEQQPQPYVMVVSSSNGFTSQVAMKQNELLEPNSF
CRX, sequence (O43186 whole entry): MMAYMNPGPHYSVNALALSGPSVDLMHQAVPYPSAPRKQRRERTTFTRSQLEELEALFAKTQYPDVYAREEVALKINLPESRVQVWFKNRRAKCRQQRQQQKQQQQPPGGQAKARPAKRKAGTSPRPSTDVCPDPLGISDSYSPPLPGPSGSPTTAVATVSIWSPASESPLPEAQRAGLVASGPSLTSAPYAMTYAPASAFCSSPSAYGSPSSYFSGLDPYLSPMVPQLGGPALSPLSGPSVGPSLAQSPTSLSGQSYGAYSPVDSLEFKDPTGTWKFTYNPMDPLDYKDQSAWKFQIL

As to GTGTTA, the binding signal with ELK1 is 1.02 fold enrichment (6-mer frequency, TF over GST control); with ERG, 1.01 fold enrichment (6-mer frequency, TF over GST control); with ELK3, 1.02 fold enrichment (6-mer frequency, TF over GST control); in the assay with ELK4 it was 1.04 fold enrichment (6-mer frequency, TF over GST control); in the assay with ETV2 it was 1.01 fold enrichment (6-mer frequency, TF over GST control); in the assay with ELF3, 1.15 fold enrichment (6-mer frequency, TF over GST control). Besides, the binding signal with CRX was 1.11 fold enrichment (6-mer frequency, TF over GST control); in the assay with ERF, 1.06 fold enrichment (6-mer frequency, TF over GST control).
For the sequence GCCAAC, the binding signal was 1.01 fold enrichment (6-mer frequency, TF over GST control) with ELF1; 1.04 fold enrichment (6-mer frequency, TF over GST control) with ELF4; 1.03 fold enrichment (6-mer frequency, TF over GST control) with ERF.
For the sequence GCATAC, the binding signal is 1.01 fold enrichment (6-mer frequency, TF over GST control) in the assay with GABPA; 1.01 fold enrichment (6-mer frequency, TF over GST control) with EHF; 1.05 fold enrichment (6-mer frequency, TF over GST control) with ELK3; 1.01 fold enrichment (6-mer frequency, TF over GST control) with ELF4; 1 fold enrichment (6-mer frequency, TF over GST control) with ETV7.
Turning to ACAGTT, in the assay with ELK4, the binding signal is 1.02 fold enrichment (6-mer frequency, TF over GST control).
On to CTGTGT, for which the binding signal in the assay with ELK4 is 1.04 fold enrichment (6-mer frequency, TF over GST control).
